Here are results for 40 compounds from PubChem BioAssay (Tox21).

Structures are written as SMILES. Inconclusive results are not listed. The source made the active and inactive calls. Calls follow the shape of the dose curve; as a rule, active = well fitted inhibition curve with a large enough effect in the signal ratio in the repeat runs (not every such curve was filed as active); inconclusive = weak or mixed curves, or effect the other way; inactive = no such curve, though single readings can be large or run the other way; the % refers to the signal ratio.
% is scaled to controls: 0 for no effect and ±100 for the full control effect; potency is read from the fitted curve at half-maximal effect.

Estrogen receptor beta (Homo sapiens), sequence (Q92731 whole entry, looked up): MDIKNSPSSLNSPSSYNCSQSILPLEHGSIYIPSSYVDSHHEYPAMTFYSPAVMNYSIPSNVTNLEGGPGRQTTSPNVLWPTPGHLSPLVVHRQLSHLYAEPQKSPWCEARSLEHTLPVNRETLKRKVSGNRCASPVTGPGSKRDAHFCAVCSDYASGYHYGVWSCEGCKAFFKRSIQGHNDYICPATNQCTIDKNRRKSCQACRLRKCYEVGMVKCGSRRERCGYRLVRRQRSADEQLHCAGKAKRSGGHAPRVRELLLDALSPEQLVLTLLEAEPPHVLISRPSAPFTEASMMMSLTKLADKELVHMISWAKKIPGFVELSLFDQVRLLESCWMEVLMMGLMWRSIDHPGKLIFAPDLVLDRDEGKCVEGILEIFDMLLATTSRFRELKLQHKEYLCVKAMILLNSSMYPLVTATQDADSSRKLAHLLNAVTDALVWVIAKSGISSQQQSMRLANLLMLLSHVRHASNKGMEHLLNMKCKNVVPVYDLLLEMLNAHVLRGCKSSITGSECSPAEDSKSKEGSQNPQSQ

The assay concerns the target Estrogen receptor beta (Homo sapiens) (UniProt Q92731). Briefly: qHTS assay to identify small molecule antagonists of the estrogen receptor beta (ER-beta) signaling pathway (AID 1259378). The conditions noted are these: ER-beta-UAS-bla HEK293T, beta-lactamase FRET ratio, 16 h; series mostly up to 92.4 µM; activity, negative = inhibition: at the top concentration. The text has this:
National Center for Advancing Translational Sciences [NCATS]
NIH Chemical Genomics Center [NCGC]
U.S. Environmental Protection Agency [EPA]
National Institutes of Environmental Health Sciences [NIEHS]
National Toxicology Program [NTP]
U.S. Food and Drug Administration [FDA]
Estrogen receptor (ER), a nuclear hormone receptor, plays an important role in development, metabolic homeostasis and reproduction. Two subtypes of ER, ER-alpha and ER-beta, have similar expression patterns with some uniqueness in both types. Endocrine disrupting chemicals (EDCs) and their interactions with steroid hormone receptors like ER causes disruption of normal endocrine function. To identify the compounds that inhibit ER signaling, an ER-beta-UAS-bla GripTite cell line (Life Technologies, Madison, WI, USA) containing a beta-lactamase reporter gene under the control of an UAS response element was used to screen Tox21 10K compound library.
Tox21 Assay Protocol Summary:
ER-beta-UAS-bla HEK293T cells were dispensed at 2,000 cells/4 uL of assay medium containing 2% charcoal stripped FBS per well into black wall/clear-bottom 1536-well plates using a Multidrop Combi (ThermoFisher Scientific, Waltham, MA) dispenser. After the assay plates were incubated at a 37C and 5% CO2 for 6 hr, 23 nL of compounds dissolved in DMSO, positive controls or DMSO only was transferred to the assay plate by a Pintool station (Kalypsys, San Diego, CA), followed by addition of 1 uL (1nM as final concentration) of 17-beta-estradiol (E2) in assay medium using a BioRAPTR FRD (Flying Reagent Dispenser, Aurora Discovery, San Diego, CA). The plates were incubated at 37C and 5% CO2 for 16 hr. Then 1 uL of LiveBLAzerTM B/G FRET substrate was added using a Flying Reagent Dispenser, the plates were incubated at room temperature for 2 hours, and fluorescence intensity was measured by an Envision plate reader (PerkinElmer, Shelton, CT).
For orientation: qHTS replaces the single test concentration by a dilution series.
Turning to `O=Cc1c(Cl)cccc1Cl`, the “activity, negative = inhibition” value is -1.85% (inactive).

In the case of `CC[C@@H]([C@H](C)O)n1ncn(-c2ccc(N3CCN(c4ccc(OC[C@@H]5CO[C@@](Cn6cncn6)(c6ccc(F)cc6F)C5)cc4)CC3)cc2)c1=O`, the Potency was 5.96 µM (active). `[O]=[Bi]`: the activity, negative = inhibition was 1.25% [at 8.39 µM] (inactive). As for `CC(=N\O)/C(C)=N/O`, the “activity, negative = inhibition” value was -2.68% (inactive).

`O=C(O)c1cccc(O)c1`: the “activity, negative = inhibition” value was -2.3% (inactive). On to `CC#N`, for which the “activity, negative = inhibition” value is 3.44% (inactive). Turning to `CCCCOC(=O)CCS`, the “activity, negative = inhibition” value was -3.19% (inactive). The same measure, in the same setting: the result for `O=C(CCCCCCCCC#CI)Oc1ccccc1` reads -20.4% [at 42.5 µM] (inactive); that for `C[C@@H]1C[C@H]2[C@@H]3CCC4=CC(=O)C=C[C@]4(C)[C@@]3(F)[C@@H](O)C[C@]2(C)[C@H]1C(=O)CO`, -13.1% [at 42.5 µM] (inactive); that for `OC/C(Br)=C(\Br)CO`, 6.26% (inactive). For `COc1cc2ncnc(Nc3ccc(F)c(Cl)c3)c2cc1OCCCN1CCOCC1`, the Potency was 7.5 µM (active). As to `Cc1cc(S(=O)(=O)O)ccc1N=Nc1c(O)ccc2ccccc12`, the “activity, negative = inhibition” value was 14% (inactive). As for `CN1Cc2cc(C(=O)N3CCC(C4CCNCC4)CC3)ccc2N[C@@H](CC(=O)O)C1=O`, the “activity, negative = inhibition” value is 2.65% [at 42.5 µM] (inactive). Still for that read-out and setting: the result for `O=C1OCCN1/N=C/c1ccc([N+](=O)[O-])o1` reads -12.6% [at 42.5 µM] (inactive); that for `O=S1OCCO1`, 5.72% (inactive). With `CC(CCc1ccc2c(c1)OCO2)NN` (stereo not given), the “activity, negative = inhibition” value is -10.3% [at 42.5 µM] (inactive). `CCOC(=N)CC(=O)OCC`: the “activity, negative = inhibition” value was -5.53% (inactive). Still for that read-out and setting: the result for `CC1(C)C(=O)N(Br)C(=O)N1Cl` reads 12.1% (inactive); that for `CCOC(=O)c1ccccc1C`, 5.18% (inactive). On the same count and under the same terms, the result for `O=C(Nc1ccccc1)Nc1ccccc1` reads -21.9% (inactive); that for `CCCCCCCCCCCCCCCCBr`, 8% [at 19 µM] (inactive). As to `CC(=O)Oc1ccc(C(=C2CCCCC2)c2ccc(OC(C)=O)cc2)cc1`, the Potency is 0.0106 µM (active).

As to `CCCCC(CC)COC(=O)COc1ccc(Cl)cc1C` (stereo not given), the “activity, negative = inhibition” value is -0.422% (inactive). Same read-out and setting: the result for `CCCCCCOC(=O)C(C)C` reads 16.2% (inactive); that for `CC1CC(=O)NN=C1c1ccc(NCC(C)(C)NCC(O)COc2cc(Cl)ccc2C#N)cc1` (stereo not given), 1.67% [at 42.5 µM] (inactive); that for `CCCOCCOCCO`, 7.49% (inactive).

`C=CC(C)(O)CCCC(C)CCCC(C)CCCC(C)C` (stereo not given): the “activity, negative = inhibition” value was 6.03% (inactive).

For `C[Si](NC1CCCCC1)(NC1CCCCC1)NC1CCCCC1`, the “activity, negative = inhibition” value was -6.2% (inactive). For `CC[C@H](NC(=O)c1cc(F)ccc1NS(=O)(=O)c1cccc2cccnc12)c1ccccc1`, the “activity, negative = inhibition” value was -21.9% (inactive).

For the compound `COc1ccc(C(=O)c2cccc(O)c2)c(OC)c1`, the Potency was 43.2 µM (active). In the case of `Cc1cc(OI)c(C(C)C)cc1-c1cc(C(C)C)c(OI)cc1C`, the “activity, negative = inhibition” value was 7.8% [at 42.5 µM] (inactive). Same read-out and setting: to `C1COCO1` belongs -4.26% (inactive); to `N#C/C(=C1\SCC(c2ccccc2Cl)S1)n1ccnc1` (stereo not given), -25% [at 42.5 µM] (inactive). For `CC(CCO)CCc1ccccc1` (stereo not given), the “activity, negative = inhibition” value is 3.03% (inactive).

Take `CCCCC/C(=C\c1ccccc1)CO`: the “activity, negative = inhibition” value is 3.41% (inactive). Take `C[N+]1(C)CCC(=C(c2ccccc2)c2ccccc2)CC1`: the “activity, negative = inhibition” value was 0.298% [at 42.5 µM] (inactive). Still for that read-out and setting: to `CCOC(=O)OCC` belongs 1.46% (inactive); to `O=C1NCCN1`, -0.107% (inactive); to `c1cnc2c(n1)CCCC2`, -0.555% (inactive). In the case of `CCOC(=O)c1ccccc1OC`, the “activity, negative = inhibition” value was 0% (inactive).
